Inconclusive results are not listed. Calls of active or inactive are those of the source. The calls were made as follows, unless noted: active = hit-call score of the fitted dose curve at least 0.9, where 1 is the maximum; inconclusive = response in the unintended direction; inactive = score below 0.9.
How the values were obtained:
PGR (gene 5241) [1] = target: PGR (gene 5241) (UniProt P06401); assay: TOX21_PR_BLA_Followup_Agonist_ratio: Tox21 HEK293 Progesterone Receptor (PR) Agonism Beta-lactamase Follow-Up Assay, Ratio (AID 2283933)
PGR (gene 5241), sequence (P06401 whole entry, looked up): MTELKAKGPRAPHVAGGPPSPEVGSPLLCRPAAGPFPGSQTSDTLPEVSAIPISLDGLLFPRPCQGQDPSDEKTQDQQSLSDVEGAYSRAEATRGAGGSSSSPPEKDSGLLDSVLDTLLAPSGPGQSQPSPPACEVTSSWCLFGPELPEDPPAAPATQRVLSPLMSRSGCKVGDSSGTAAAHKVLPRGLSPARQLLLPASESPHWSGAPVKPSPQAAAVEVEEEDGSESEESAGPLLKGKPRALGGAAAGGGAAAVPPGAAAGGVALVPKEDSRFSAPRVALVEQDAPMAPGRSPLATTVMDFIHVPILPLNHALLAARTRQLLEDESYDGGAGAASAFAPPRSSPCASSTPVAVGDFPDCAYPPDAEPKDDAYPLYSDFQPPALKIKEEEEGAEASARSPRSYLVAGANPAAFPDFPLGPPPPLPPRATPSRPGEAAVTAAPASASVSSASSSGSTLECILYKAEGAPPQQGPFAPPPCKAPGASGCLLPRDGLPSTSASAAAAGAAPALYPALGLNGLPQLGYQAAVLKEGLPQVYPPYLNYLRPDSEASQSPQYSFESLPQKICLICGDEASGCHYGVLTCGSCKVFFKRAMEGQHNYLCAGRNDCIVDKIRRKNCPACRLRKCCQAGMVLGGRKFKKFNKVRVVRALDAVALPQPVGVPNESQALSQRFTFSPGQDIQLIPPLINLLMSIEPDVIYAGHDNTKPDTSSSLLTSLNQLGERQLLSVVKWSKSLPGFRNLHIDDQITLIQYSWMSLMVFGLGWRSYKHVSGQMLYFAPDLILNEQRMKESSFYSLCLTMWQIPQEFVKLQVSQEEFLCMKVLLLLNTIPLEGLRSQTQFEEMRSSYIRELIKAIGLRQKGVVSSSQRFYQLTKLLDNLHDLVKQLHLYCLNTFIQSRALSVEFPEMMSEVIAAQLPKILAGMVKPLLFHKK
In short: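 Ratio-based beta-lactamase reporter signal after 16 hr compound treatment of PR-UAS-bla HEK293T cells at 37C. Substrate loading lasted 2 hr at room temperature.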

PGR (gene 5241) [2] = target: PGR (gene 5241) (UniProt P06401); assay: TOX21_PR_BLA_Followup_Antagonist_ratio: Tox21 HEK293 Progesterone Receptor (PR) Antagonism Beta-lactamase Follow-Up Assay, Ratio (AID 2283934);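 also: PR-UAS-bla HEK293T cells stimulated with 1 nM R5020 agonist for 16 hr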
In short: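 Measured in PR-UAS-bla HEK293T cells co-treated with compound and 1 nM promegestone for 16 hr; beta-lactamase ratio read after 2 h FRET substrate loading, with parallel CellTiter-Glo cytotoxicity.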

[3] = TOX21_PR_BLA_Followup_Agonist_viability: Viability Assessment in the Tox21 HEK293 Progesterone Receptor (PR) Agonism Beta-lactamase Follow-Up Assay (AID 2283935);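 also: signal loss means lower viability so actives are cytotoxic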
In short: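 Viability is read as CellTiter-Glo luminescence, where loss of signal indicates cytotoxicity. The cells are PR-UAS-bla HEK293T given compounds for 16 hr at 37C and 5% CO2, in the same wells used for the bla readout.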

[4] = TOX21_PR_BLA_Followup_Antagonist_viability: Viability Assessment in the Tox21 HEK293 Progesterone Receptor (PR) Antagonism Beta-lactamase Follow-Up Assay (AID 2283936);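 also: cells exposed to compound with R5020 agonist for 16 h; hits lower the luminescence signal meaning cytotoxicity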
In short: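 PR-UAS-bla HEK293T cells in medium with 2% charcoal-stripped FBS were treated with compounds plus R5020 for 16 hr at 37C. After the beta-lactamase read, CellTiter-Glo was added to the same wells and luminescence read after 30 min at room temperature.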

PGR (gene 5241) [5] = target: PGR (gene 5241) (UniProt P06401); assay: TOX21_PR_LUC_Followup_Agonist: Tox21 HEK293 Progesterone Receptor (PR) Agonism Luciferase Follow-Up Assay (AID 2283937; active = hit-call score of the fitted dose curve at least 0.9, where 1 is the maximum; inactive = score below 0.9)
In short: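 In HEK293 cells stably expressing PR-A with a luciferase reporter, compounds were incubated 16 h at 37C, and induced luminescence was quantified with ONE-Glo, multiplexed with cell viability.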

PGR (gene 5241) [6] = target: PGR (gene 5241) (UniProt P06401); assay: TOX21_PR_LUC_Followup_Antagonist: Tox21 HEK293 Progesterone Receptor (PR) Antagonism Luciferase Follow-Up Assay (AID 2283938);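 also: curve fitted upward as signal gain over DMSO baseline despite antagonist label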
In short: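 Cells are grown 5 days in charcoal-stripped-FBS assay medium, plated, left 5 h, then dosed with compound and incubated 16 h. ONE-Glo reagent is added and luminescence read after 30 min.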

[7] = TOX21_PR_LUC_Followup_Agonist_viability: Viability Assessment in the Tox21 HEK293 Progesterone Receptor (PR) Agonism Luciferase Follow-Up Assay (AID 2283941);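 also: loss of signal means cytotoxicity so actives lower viability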
In short: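 Seeding: HEK293-PR-A-luc, 3,000 cells/well, 5 h at 37C. Treatment: compound in DMSO, 16 h, 37C. Read: CellTiter-Glo ATP luminescence, signal loss taken as lower viability.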

[8] = target: Thyroid hormone receptor alpha (Rattus norvegicus) + Thyroid hormone receptor beta (Rattus norvegicus) (UniProt P18113+P63059); assay: TOX21_TR_LUC_GH3_Agonist_Followup: Tox21 GH3 Thyroid Hormone Receptor Agonism Luciferase Follow-Up Assay (AID 2283939)
Thyroid hormone receptor alpha (Rattus norvegicus) + Thyroid hormone receptor beta (Rattus norvegicus), sequence (P63059 whole entry, looked up): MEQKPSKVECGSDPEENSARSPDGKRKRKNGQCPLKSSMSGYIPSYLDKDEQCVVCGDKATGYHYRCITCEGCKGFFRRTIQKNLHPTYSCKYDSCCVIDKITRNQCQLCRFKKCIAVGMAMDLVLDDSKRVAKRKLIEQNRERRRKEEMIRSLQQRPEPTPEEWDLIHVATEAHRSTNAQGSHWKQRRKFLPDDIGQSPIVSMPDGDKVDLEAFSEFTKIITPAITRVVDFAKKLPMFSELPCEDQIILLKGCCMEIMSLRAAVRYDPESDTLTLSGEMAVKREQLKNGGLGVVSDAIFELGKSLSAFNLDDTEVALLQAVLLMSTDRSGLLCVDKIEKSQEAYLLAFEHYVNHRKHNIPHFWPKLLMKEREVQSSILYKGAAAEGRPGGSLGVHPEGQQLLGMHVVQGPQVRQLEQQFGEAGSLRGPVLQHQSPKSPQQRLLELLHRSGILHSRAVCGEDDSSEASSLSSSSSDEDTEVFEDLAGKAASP
Thyroid hormone receptor alpha (Rattus norvegicus) + Thyroid hormone receptor beta (Rattus norvegicus), sequence (P18113 whole entry, looked up): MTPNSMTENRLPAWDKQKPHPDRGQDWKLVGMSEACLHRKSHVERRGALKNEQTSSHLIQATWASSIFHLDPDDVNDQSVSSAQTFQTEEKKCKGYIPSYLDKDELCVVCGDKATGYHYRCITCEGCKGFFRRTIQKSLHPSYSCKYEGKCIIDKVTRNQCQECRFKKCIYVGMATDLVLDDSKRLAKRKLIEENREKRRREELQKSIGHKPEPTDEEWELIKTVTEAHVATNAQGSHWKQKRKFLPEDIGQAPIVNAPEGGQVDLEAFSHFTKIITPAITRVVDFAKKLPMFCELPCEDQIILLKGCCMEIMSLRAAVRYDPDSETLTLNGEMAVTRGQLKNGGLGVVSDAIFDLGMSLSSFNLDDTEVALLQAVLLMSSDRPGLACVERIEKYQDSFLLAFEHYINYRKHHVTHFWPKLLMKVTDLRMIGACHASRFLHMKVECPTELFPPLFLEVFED
In short: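 Agonist-mode confirmatory run: 15 concentrations (5 nM to 92 uM final) on GH3 rat pituitary cells, 24 h at 37C/5% CO2, T3 as positive control. Luminescence read with ONE-Glo after 30 min.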

THRA (gene 7067) = THRA (gene 7067) (UniProt P10827); assay: TOX21_TRA_COA_Agonist_Followup_ratio: Tox21 Thyroid Hormone Receptor alpha Agonism through Coactivator Recruitment Follow-Up Assay, Ratio (AID 2283948; active = hit-call score of the fitted dose curve at least 0.9, where 1 is the maximum; inactive = score below 0.9)
THRA (gene 7067), sequence (P10827 whole entry, looked up, the tested form may be a part): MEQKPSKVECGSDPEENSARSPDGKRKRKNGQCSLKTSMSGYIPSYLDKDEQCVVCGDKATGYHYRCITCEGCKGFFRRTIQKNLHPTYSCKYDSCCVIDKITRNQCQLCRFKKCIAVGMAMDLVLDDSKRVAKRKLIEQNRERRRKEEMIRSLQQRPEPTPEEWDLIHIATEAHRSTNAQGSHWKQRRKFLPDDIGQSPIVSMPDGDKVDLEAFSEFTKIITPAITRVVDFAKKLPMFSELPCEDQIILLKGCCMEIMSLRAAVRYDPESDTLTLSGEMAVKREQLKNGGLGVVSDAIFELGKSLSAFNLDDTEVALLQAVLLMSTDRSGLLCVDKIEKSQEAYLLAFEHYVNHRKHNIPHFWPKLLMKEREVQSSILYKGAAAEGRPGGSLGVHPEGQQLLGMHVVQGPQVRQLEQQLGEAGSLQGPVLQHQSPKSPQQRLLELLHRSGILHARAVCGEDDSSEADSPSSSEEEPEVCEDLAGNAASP
In short: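 Follow-up specificity assay in which TRα ligand-binding domain, expressed as a GST fusion, recruits a fluorescein-labelled SRC-2 peptide. Energy transfer from a terbium anti-GST antibody gives the acceptor/donor ratio, fitted upward relative to DMSO.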

THRB (gene 7068) [9] = target: THRB (gene 7068) (UniProt P10828); assay: TOX21_TRB_COA_Agonist_Followup_ratio: Tox21 Thyroid Hormone Receptor beta Agonism through Coactivator Recruitment Follow-Up Assay, Ratio (AID 2283963; active = hit-call score of the fitted dose curve at least 0.9, where 1 is the maximum; inactive = score below 0.9)
THRB (gene 7068), sequence (P10828 whole entry, looked up, the tested form may be a part): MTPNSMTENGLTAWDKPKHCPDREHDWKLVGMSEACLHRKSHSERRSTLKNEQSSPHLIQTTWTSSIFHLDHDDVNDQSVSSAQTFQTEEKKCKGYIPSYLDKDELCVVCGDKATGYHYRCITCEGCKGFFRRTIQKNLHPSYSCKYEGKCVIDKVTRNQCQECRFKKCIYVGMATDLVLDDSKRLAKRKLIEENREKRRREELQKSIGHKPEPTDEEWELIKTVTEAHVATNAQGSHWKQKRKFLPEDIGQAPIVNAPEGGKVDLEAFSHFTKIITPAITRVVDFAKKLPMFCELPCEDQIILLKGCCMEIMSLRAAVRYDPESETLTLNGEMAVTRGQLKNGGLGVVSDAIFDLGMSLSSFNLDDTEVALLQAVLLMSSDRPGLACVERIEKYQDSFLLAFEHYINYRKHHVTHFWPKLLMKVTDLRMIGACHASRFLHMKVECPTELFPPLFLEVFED
In short: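 Agonism is measured as coactivator recruitment in a purified-protein TR-FRET format, using GST-TRβ LBD at 5.0 nM, fluorescein-SRC-2 peptide at 200 nM and Tb-labeled anti-GST antibody at 2 nM. Values are 520:495 nm ratios relative to DMSO (0%) and T3 (100%).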

[10] = target: Retinoic acid receptor RXR-alpha (Homo sapiens) (UniProt P19793); assay: TOX21_TR_RXR_BLA_Agonist_Followup_ratio: Tox21 Thyroid Hormone Receptor beta Retinoid X Receptor alpha (RXRa) Agonism Beta-lactamase (BLA) Follow-Up Assay, Ratio (AID 2283968)
Retinoic acid receptor RXR-alpha (Homo sapiens), sequence (P19793 whole entry, looked up): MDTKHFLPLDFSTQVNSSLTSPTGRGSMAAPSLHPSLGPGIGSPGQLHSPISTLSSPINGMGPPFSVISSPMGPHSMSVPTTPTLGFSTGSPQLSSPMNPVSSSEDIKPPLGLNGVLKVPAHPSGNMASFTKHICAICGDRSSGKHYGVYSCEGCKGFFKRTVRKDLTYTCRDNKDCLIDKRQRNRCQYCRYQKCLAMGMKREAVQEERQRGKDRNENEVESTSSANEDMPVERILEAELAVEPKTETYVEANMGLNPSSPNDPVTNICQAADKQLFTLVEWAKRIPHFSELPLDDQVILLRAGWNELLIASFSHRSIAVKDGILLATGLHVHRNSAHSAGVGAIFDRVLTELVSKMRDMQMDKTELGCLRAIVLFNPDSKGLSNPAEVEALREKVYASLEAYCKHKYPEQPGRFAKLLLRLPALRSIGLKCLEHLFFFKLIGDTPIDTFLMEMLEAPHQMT
In short: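 Agonism is scored as an increase in the 460:530 nm beta-lactamase substrate ratio over DMSO in RXRa-UAS-bla HEK293T cells exposed for 16 h to 11 compound concentrations.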

[11] = TOX21_TR_RXR_BLA_Agonist_Followup_viability: Viability Assessment in the Tox21 Thyroid Hormone Receptor beta Retinoid X Receptor alpha (RXRa) Agonism Beta-lactamase (BLA) Follow-Up Assay (AID 2283970)
In short: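 Luminescent ATP read (CellTiter-Glo) after 16h exposure of RXRa-UAS-bla HEK293T cells at 37C/5% CO2. Activity normalized to DMSO; signal loss scored as reduced viability.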

THRB (gene 7068) [12] = target: THRB (gene 7068) (UniProt P10828); assay: TOX21_TRB_BLA_Agonist_Followup_ratio: Tox21 Thyroid Hormone Receptor beta Agonism Beta-lactamase (BLA) Follow-Up Assay, Ratio (AID 2283954)
In short: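 Agonist mode: compounds (11-point, triplicate) incubated 18 h with HEK293T cells carrying GAL4-DBD/human TRβ-LBD and UAS-β-lactamase. Blue/green (460/530 nm) FRET ratio read after 2 h CCF4-AM loading; CellTiter-Glo viability run in the same plates.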

Measured: AC50

CC(=O)O[C@@H]1CC2C3CCc4cc(OC(=O)c5ccccc5)ccc4C3CCC2(C)[C@H]1OC(C)=O (stereo partly specified)
active: PGR (gene 5241) [2] 5.65 µM | PGR (gene 5241) [5] 20.1 µM | PGR (gene 5241) [6] 1.05 µM
inactive: PGR (gene 5241) [1] | [3] | [4] | [7]

C[C@@H]1C[C@H]2[C@@H]3CCC4=CC(=O)C=C[C@]4(C)[C@@]3(F)[C@@H](O)C[C@]2(C)[C@@]1(O)C(=O)COC(=O)c1ccncc1
active: PGR (gene 5241) [1] 26.1 µM | PGR (gene 5241) [5] 0.51 µM
inactive: PGR (gene 5241) [2] | [3] | [4] | [7]

C=C(NC(=O)C(=C)NC(=O)c1csc(C2=NC3c4csc(n4)C4NC(=O)c5csc(n5)C(C(C)(O)C(C)O)NC(=O)C5CSC(=N5)/C(=C/C)NC(=O)C(C(C)O)NC(=O)c5csc(n5)C3(CC2)NC(=O)C(C)NC(=O)C(=C)NC(=O)C(C)NC(=O)C(C(C)CC)NC2C=Cc3c(C(C)O)cc(nc3C2O)C(=O)OC4C)n1)C(N)=O (stereo unspecified)
active: [8] 2.47 µM
inactive: THRA (gene 7067) | THRB (gene 7068) [9] | [10] | [11]

Nc1ncn([C@H]2C[C@H](O)[C@@H](CO)O2)c(=O)n1
inactive: [8] | THRA (gene 7067) | THRB (gene 7068) [12] | THRB (gene 7068) [9] | [10] | [11]

CCC(=O)Oc1ccc2c(c1)CC[C@@H]1[C@@H]2CC[C@@]2(C)[C@H]1C[C@@H](OC(=O)CC)[C@@H]2OC(=O)CC
inactive: PGR (gene 5241) [1] | [3] | [4] | PGR (gene 5241) [6] | [7]
active: PGR (gene 5241) [2] 2.81 µM | PGR (gene 5241) [5] 16.8 µM

— PubChem BioAssay (EPA / NIEHS)
